The record followed here is PubChem BioAssay AID651780 (The Scripps Research Institute Molecular Screening Center, 2012).

The whole screen tested about 2,400 compounds, of which about 1,800 (75%) were called active. The set was probably picked from earlier hits. Not all results are given here. Values without a mark were called inactive. Cut-off read from the data, not from the text of the source: active = inhibition above about 22%; inactive = the rest.

The nature of the test: calcium response inhibition in counter-screen line – cell-based, fluorescence, counter-screen for hTAAR1 antagonist project (AID 651780).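 Note: CHO-Ga16 host cells stimulated with ATP at an EC80 level; 0% = agonist EC80 plus vehicle and 100% = vehicle without agonist.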 The following applies: counterscreen cell line, antagonist mode, at 3 µM, active compounds read high.
`CC(=O)n1cc([C@H]2C=C(C(=O)N3CCOCC3)O[C@@H](OCc3ccc(CO)cc3)C2)c2ccccc21`: the inhibition is 24.4% (active). As to `Cc1ccccc1OCC(=O)Nc1ccc(N2CCN(C(=O)C(C)C)CC2)c(Cl)c1`, the inhibition was 43.2% (active). Turning to `C/C(=N\Nc1ncc(Cl)cc1Cl)c1ccc(S(=O)(=O)NCc2ccco2)cc1`, the inhibition was 28.7% (active). The value for `CNC(=O)c1ccsc1NC(=O)c1ccc(S(=O)(=O)N2CCc3ccccc32)cc1` was 32.3% (active); that for `O=C(Nc1ccc(-c2nnc(-c3ccccc3)o2)cc1)c1ccc(Br)o1` was 16%; that for `COc1ccc(C(=O)Nc2cccc(NC(=O)c3ccc(OC)cc3OC)n2)c(OC)c1` was 22.6% (active). The figure for `CCOc1ccc(N2CC(C(=O)N/N=C/c3sccc3C)CC2=O)cc1` (stereo not given) is 10.5%. With `Cc1ccc2cccc(OCCCOc3ccccc3CO)c2n1`, the inhibition is 20.3%. In the case of `COc1ccc(CN(C)C(=O)c2cc(-c3ccc(C)cc3C)nc3ccccc23)c(OC)c1OC`, the inhibition was 28% (active). For `COc1ccc(-c2cc(C(=O)N(C)Cc3ccc(OC)c(OC)c3OC)c3ccccc3n2)cc1OC`, the inhibition was 30.9% (active). For `Cc1cc(Br)ccc1NC(=O)c1cnc(N2CCN(c3ccccn3)CC2)c2ccccc12`, the inhibition is 38.4% (active). In the case of `COc1ccc(-c2cc(C(=O)N(C)CC(=O)Nc3ccccc3Cl)c3ccccc3n2)cc1OC`, the inhibition is 27.4% (active). For `CN(c1ccccc1)S(=O)(=O)c1cc(C(=O)Nc2nc3ccccc3[nH]2)ccc1Cl`, the inhibition was 39.7% (active). With `COc1ccc(N(CC(=O)N/N=C/c2cccs2)S(=O)(=O)c2ccc(OC)c(OC)c2)cc1`, the inhibition is 25.2% (active). Turning to `CCC(=O)Oc1cccc(C(=O)Nc2ccc(-c3nnc(-c4ccco4)o3)cc2)c1`, the inhibition is 26.1% (active). In the case of `O=C(CCc1ccccc1)Nc1cccc(-c2nnc(-c3ccco3)o2)c1`, the inhibition is 25.8% (active). Regarding `Cc1cccc(NC(=O)c2nc[nH]c2C(=O)NCC(=O)OCc2ccccc2)c1`, the inhibition is 26% (active). `O=C(Nc1ccccc1-c1nnn(CC(=O)N2CCN(c3ccccc3)CC2)n1)c1cccs1`: the inhibition was 36.9% (active). `Oc1ccccc1N1CCN(c2ncnc3sc(-c4ccccc4)cc23)CC1`: the inhibition is 30.2% (active).

Take `CCc1ccc2c(c1)NC(=O)C2(C)Cc1ccc(OC(F)(F)F)cc1` (stereo not given): the inhibition is 4.79%. Consider `Cc1onc(-c2c(F)cccc2Cl)c1C(=O)Nc1cccc(S(=O)(=O)N2CCCCC2)c1`, for which the inhibition was 19.7%.

In the case of `O=C(COC(=O)c1ccccc1SCC(=O)N1CCCC1)Nc1ccccc1OC(F)F`, the inhibition was 27.2% (active).

On to `COc1cc(/C=C2/C(=O)ON=C2C)ccc1OCc1ccccc1F`, for which the inhibition was 57.1% (active). On to `Fc1ccc(/C=N/Nc2nc(-c3cccnc3)nc3ccccc23)cc1`, for which the inhibition was 25.1% (active). The figure for `CC(=O)Nc1ccc(NC(=O)COC(=O)C2CCC(C(C)(C)C)CC2)cc1` (stereo not given) is 24.5% (active). Take `O=C(OCC(=O)N(CCc1ccccc1)Cc1ccccc1)c1ccccc1[N+](=O)[O-]`: the inhibition is 33.2% (active). `COc1ccc(CCNC2=C(Cl)C(=O)N(Cc3ccccc3)C2=O)cc1OC`: the inhibition is 31.3% (active). As for `CC(=O)OCCN(CCCn1c(-c2ccncc2)nc2ccccc21)c1nc(-c2ccc(C)cc2)cs1`, the inhibition is 24.1% (active). Consider `O=c1[nH]c(CSc2ncc(-c3ccc(F)cc3)n2Cc2ccco2)nc2ccccc12`, for which the inhibition was 29.8% (active). Take `COC(=O)Cc1nnn2c1[C@H](C)[C@H](c1ccccc1Br)OCC2`: the inhibition was 0.66%. Consider `Cc1nc(N2CCN(c3ccccn3)CC2)c2c(C)c(C(=O)Nc3ccc(F)cc3)sc2n1`, for which the inhibition is 36.4% (active). For `C=CCn1c(SCc2cccc(F)c2)nc2cc(C(=O)N3CCC(C(N)=O)CC3)ccc2c1=O`, the inhibition is 25.6% (active).

On to `CCNS(=O)(=O)c1ccc(CCC(=O)N2CCN(c3cc(Cl)ccc3C)CC2)cc1`, for which the inhibition is 37.1% (active). The value for `O=C1c2ccccc2C(=O)N1CCC#Cc1ccc2cc(C3(O)CCCCC3)oc(=O)c2c1` was 44% (active). The figure for `O=C(CN1CCCSc2ccccc21)N1CCN(S(=O)(=O)c2cccc(F)c2)CC1` is 19.4%; for `COc1ccc(Cl)cc1NC(=O)CCS(=O)(=O)c1cc2c(cc1C)NC(=O)CO2` it is 23.5% (active); for `COC(=O)[C@@]1(Sc2ccc(C)cc2)CC(=O)N(c2cccc(SC)c2)[C@@H]1c1ccccc1` it is 21.8% (active). Turning to `CC(C)(C)OC(=O)NCCCCCNC(=O)c1nc[nH]c1C(=O)NCc1ccccc1`, the inhibition is 22% (active).

Consider `CSc1ncnc2c1ncn2CC(=O)C1CCC2C3CCC4=CC(=O)CCC4(C)C3CCC12C` (stereo not given), for which the inhibition was 49.7% (active). The figure for `CC/C(=N/Nc1ccccc1)c1cnnc(SC)n1` is 16.8%. As for `CCN=C1SC(CC(=O)Nc2ccc(C)cc2)C(=O)N1CC` (stereo not given), the inhibition was 29.4% (active). For `COc1ccc(NC(=O)c2cc(-c3ccc(C)o3)nc3ccccc23)cc1`, the inhibition is 36.1% (active). With `Cc1cc(C(C)(C)C)oc1C(=O)N(CC(=O)NC1CCCC1)Cc1ccc(Cl)cc1`, the inhibition was 36% (active).

With `CCOC(=O)C1C(c2ccc(OC)c(OC)c2)c2c([nH][nH]c2=O)CC1(C)O` (stereo not given), the inhibition was 25.2% (active).

With `COC(=O)Cc1nnn2c1[C@H](C)[C@H](c1ccccc1[N+](=O)[O-])OCC2`, the inhibition was 5.35%. As to `Cc1ccccc1NC(=O)Cc1nc(COC(=O)C(C)(C)Oc2ccc(Cl)cc2)cs1`, the inhibition is 33.4% (active). The figure for `CSc1nc(-c2ccccc2)nc(C(Cl)Cl)n1` is -4.34%. With `O=C(N/N=C/c1ccc(Cl)c(Cl)c1)c1ccc2nc[nH]c2c1`, the inhibition was 27.9% (active). For `CC(C)N(Cc1ccccc1)C(=O)COC(=O)c1ccccc1SCC(=O)N1CCCC1`, the inhibition is 30.8% (active). On to `O=C(COC(=O)c1c2c(nc3ccccc13)CCCC2)c1ccc(Br)s1`, for which the inhibition was 20.1%.

In the case of `COc1ccc(CCNC(=O)C(=O)NCC2OCCN2S(=O)(=O)c2ccc(OC)c(C)c2)cc1` (stereo not given), the inhibition was 23.7% (active). On to `C[C@H](O)[C@@H]1C(=O)N2CCc3c([nH]c4c(-c5ccc6c(c5)OCO6)cccc34)[C@@H]2C[C@@H]1N(C)C(=O)c1ccco1`, for which the inhibition is 35.2% (active). On to `COc1cc2ccccc2cc1C(=O)Nc1ccc(NC(=O)c2cccs2)cc1`, for which the inhibition was 27.7% (active).

Take `Cc1ccc(NC(=O)c2ccc(CSc3ncnc4nc[nH]c34)cc2)c(C)c1`: the inhibition is 17.2%.

As to `CCOC(=O)C1=C(NC(=S)NC(=O)c2ccccc2)c2ccccc2CC1(C)C`, the inhibition was 24.8% (active).
